# Screening data from PubChem BioAssay.
# Rows were chosen to be rich in hits. Some 3.1% of all compounds tested hit in one or more screens of this group.
# Rtt109 HAT inh = inhibitors of C. albicans Rtt109/Vps75 HAT, primary screen, biochemical, ThioGlo CoA-SH fluorescence, plate reader | purified Rtt109/Vps75, 4 h | inhibition, % at 34.9 µM | Histone acetyltransferase RTT109 (Candida albicans (strain SC5314 / ATCC MYA-2876)), … | AID 540336, 2011 | 330,000 tested, 0.16% active;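 active = inhibition of at least 50% in every replicate; inconclusive = best replicate reaches 50% inhibition but some replicates fall short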
# Target sequence (Q5AAJ8 whole entry, looked up): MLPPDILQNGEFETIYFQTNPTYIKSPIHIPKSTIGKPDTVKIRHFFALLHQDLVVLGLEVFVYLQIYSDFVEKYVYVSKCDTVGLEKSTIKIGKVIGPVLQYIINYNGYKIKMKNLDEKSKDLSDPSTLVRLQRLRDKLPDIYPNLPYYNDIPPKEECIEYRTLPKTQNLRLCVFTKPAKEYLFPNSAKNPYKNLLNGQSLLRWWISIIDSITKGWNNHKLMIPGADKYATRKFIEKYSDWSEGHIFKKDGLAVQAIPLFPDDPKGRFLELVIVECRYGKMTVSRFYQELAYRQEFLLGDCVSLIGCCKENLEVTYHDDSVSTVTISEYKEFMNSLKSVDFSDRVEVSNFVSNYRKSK
# Wnt act = Wnt/beta-catenin pathway activators, primary screen, cell-based, plate reader, single point. Wnt/beta-catenin reporter cell assay, activator. activation, % at 9.35 µM. 300,000 tested, 1.2% active. AID 743398, 2014; in the data active = activation above about 30%, passing the limit was not always enough; inconclusive = no clear call, values can overlap the other calls;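 note: 0% = neutral control wells and 100% = positive control wells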
# C2C12 statin = suppressors of statin myotoxicity in C2C12 myotubes, primary screen, cell-based, single point, plate reader; rescue of ATP level, % at 7.49 µM; C2C12 myotubes + simvastatin, ATP luminescence, 48 h; scaled: DMSO 0, geranylgeraniol control 100; 330,000 tested, 0.78% active; AID 602340, 2012;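 active = mean ATP rescue above about 67%, or every replicate alone reaching that limit, limit read from the data, passing the limit was not always enough; inconclusive = no clear call, values can overlap the other calls; inactive = mean under the limit and some replicate under it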;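 note: myotubes were challenged with 10 µM simvastatin during compound exposure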
# MITF act = activators of MITF-driven TRPM1 promoter reporter, primary screen, cell-based, SK-MEL-5, luciferase, single point | 300,000 tested, 0.75% active | activation, % at 12.5 µM | AID 588334, 2011 | SK-MEL-5 TRPM1-promoter luciferase, 24 h; % of positive control, neutral wells = 0;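 active = mean activation of at least 80% with every replicate also reaching 80%; inconclusive = mean reaches 80% but some replicate falls short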;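 note: 0% = neutral control wells and 100% = parthenolide positive control wells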
# esBAF inh = Bmi1 luciferase reporter increase in mESCs, primary screen, esBAF inhibitor project, mouse ES cells, Bmi1 luciferase knock-in, single point. 24 h; 100% = twice the neutral-well signal. reporter increase, % at 12.5 µM. 350,000 tested, 2% active; in the data active = activation above about 40%; inconclusive = no clear call, values can overlap the other calls;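 note: 0% = median of the plate's neutral control wells and 100% = double that signal; a rise in the Bmi1 reporter signal indicates esBAF inhibition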
# * hit, by the source's call; u = inconclusive; x = not tested or not shown; ! = not confirmed by another sample.
SMILES,Rtt109 HAT inh,Wnt act,C2C12 statin,MITF act,esBAF inh
CCn1cnc2cc(NC(=O)c3ccc(C)cc3)ccc21,4,15,-36,47,21
CCSC1(SCC)N=C(N)C2(C#N)C(c3ccc(F)cc3)C12C#N (stereo not given),-5,x,142*,-82,0
CC(=O)Nc1ccc(C(=O)COC(=O)C2CC2C)c(F)c1 (stereo not given),1,42*,3,107*,13
COc1cccc(C(=O)Nc2ccc3c(c2)OC[C@@H](C)N(C(=O)C2CC2)C[C@@H](C)[C@H](OC)CN(C)C3=O)c1,x,x,1,x,-1
FC(F)Oc1ccc(-c2csc(NNC3=NCCCCC3)n2)cc1,7,9,15,-5,49*
COc1ccc(NC(=O)N(C)C[C@@H]2OCCCC[C@@H](C)Oc3ccc(NS(C)(=O)=O)cc3C(=O)N([C@H](C)CO)C[C@H]2C)cc1,x,x,x,x,6
O=C(Nc1ccc2c(c1)OCCO2)c1ccc(CN2CCOCC2)cc1,11,x,-31,51,56*
O=C(C[C@@H]1C=C[C@@H](NC(=O)c2ccccc2)[C@@H](CO)O1)NCc1ccncn1,x,x,-3,x,6
O=C(CC12CC3CC(CC(C3)C1)C2)N1CCOCC1,2,-2,115*,-8,-2
Cc1cccc(NC(=O)CSc2nccn2Cc2ccco2)c1,-3,20,0,66,44*
Cc1cc(Cl)c2oc(C(=O)N(C)Cc3cc(C)[nH]n3)c(C)c2c1,-5,9,0,4,1
O=C(C1CCC1)N1CCCc2cc(S(=O)(=O)N3CCN(c4ccccc4)CC3)ccc21,5,-4,149*,-4,1
CC1=NN(C(N)=S)C(=O)C1N=Nc1cccc(Cl)c1C (stereo not given),1,7,-10,x,51*
CC(=O)Nc1cccc(OCc2ccc([N+](=O)[O-])cc2)c1,x,43*,x,x,x
S=C1NC(c2ccccc2)=NCN1c1ccccc1,-9,42*,7,x,58*
CCn1c(SCC(N)=O)nnc1C(C)C,-3,-4,x,2,x
COc1ccccc1C=NN1C(=O)CSC1=S,-5,0,x,-10,x
Nc1ccccc1SC(CC(=O)c1ccccc1)c1cccc([N+](=O)[O-])c1 (stereo not given),x,-21,10,x,u
c1ccc(-c2noc(CCC3CCCC3)n2)cc1,0,6,0,102*,u
C[C@H](CO)N1C[C@H](C)[C@@H](CN(C)C(=O)C2CCCCC2)OCCCC[C@H](C)Oc2ccc(NS(=O)(=O)c3cn(C)cn3)cc2C1=O,x,x,x,x,-5
COc1ccc(NC(=O)C2=Cc3ccccc3OC2)cc1,2,13,-5,13,-24
O=C(Nc1ccccc1O)c1c(O)c2c([nH]c1=O)CCCC2,6,-2,12,27,85*
C#CCOCCOCCOCCNc1nc(N2CCN(C(=O)C([C@@H](C)O)n3cc([C@@H](N)CCCCN)nn3)CC2)nc(N2CCN(C(=O)[C@H](CO)n3cc([C@@H](N)C(C)C)nn3)CC2)n1 (stereo not given in full),-2,1,-6,5,0
CN(/N=C/c1ccc2c(c1)OCO2)c1ccccc1,9,x,5,118*,51*
CC1Cc2nc(SCC(=O)Nc3ccc4c(c3)OCO4)n(Cc3ccccc3)c(=O)c2S1 (stereo not given),4,x,-1,59,64*
SMILES,Rtt109 HAT inh,Wnt act,C2C12 statin,MITF act,esBAF inh
Cc1nc(NC(=O)c2oc3ccccc3c2C)sc1C(=O)N(C)C,-4,17,2,57,62*
Cc1nnsc1S(=O)c1ccc(Cl)c(Cl)c1 (stereo not given),-2,3,6,0,9
Cc1ccc(-c2cnc3c(c2)C(=O)N([C@H](C)CO)C[C@@H](C)[C@H](CN(C)C(=O)c2ccc(F)cc2)O3)cc1,x,x,15,x,-1
C#CCOCCOCCOCCNc1nc(N2CCOCC2)nc(N2CCN(C(=O)CCCCCCCCCCNC(=O)[C@@H]([C@H](C)O)n3cc(C)nn3)CC2)n1,5,-1,-5,2,-5
C[C@H]1CCCCO[C@H](CN(C)C(=O)Cc2ccccc2)[C@@H](C)CN([C@@H](C)CO)C(=O)c2cc(NC(=O)CCCN(C)C)ccc2O1,x,x,x,x,-8
Cc1cccc(-n2c(CNC(=O)COc3ccccc3)nnc2SCC(=O)Nc2nccs2)c1,-9,x,9,-8,-24
CN(C)CC(=O)Nc1ccc2c(c1)[C@@H]1C[C@@H](CC(=O)NC3CCCCC3)O[C@@H](CO)[C@@H]1O2,x,x,1,x,-3
COc1ccc(NC(=O)CC2C(=O)N(c3cccc(OC)c3)C(=O)N2CCC(C)C)cc1 (stereo not given),3,x,93*,10,2
Cc1noc(C)c1S(=O)(=O)Nc1ccc2c(c1)C(=O)N([C@H](C)CO)C[C@H](C)[C@@H](CN(C)C(=O)c1ccccc1)OCCCC[C@H](C)O2,x,x,x,x,2
Cc1nc2c3cc(Cl)ccc3n(CCN3CCCCC3)c2s1,-4,x,-35,-23,51*
Cc1ccc(-c2ccc(C(=O)O)c(C)n2)cc1,-5,-3,0,-8,-5
O=C(Nc1cc(Br)ccc1O)c1cc(-c2ccc3c(c2)OCO3)on1,2,7,-23,45,46*
Nc1ncnc2nc(SCc3ccccc3)[nH]c12,-2,x,99*,-4,1
O=C1CC(N2CCN(C/C=C/c3ccccc3)CC2)C(=O)N1Cc1ccc(N2CCCC2=O)cc1 (stereo not given),6,-3,100*,-23,-1
CCCCCCOc1ccc(OCC(O)CN2C(=O)NC(C)(C)C2=O)cc1 (stereo not given),24,7,-25,51,46*
COCc1nc2oc3ccccc3c(=O)c2cc1C(=O)OC,4,17,2,88*,48*
CC(=O)Nc1nc(C)c(-c2csc(Nc3ccccn3)n2)s1,-2,52*!,x,13,x
O=C(NCCc1cccs1)c1ccc(Cl)c(Cl)c1,0,37*,x,94*,x
CN1[C@H](C(=O)NC2CCCCC2)[C@@H](CO)[C@@H]2Cn3c(ccc(-c4cccc(F)c4)c3=O)[C@@H]21,x,x,-29,x,-3
Cc1cccc(/C=N/N2CCN(c3ccccc3)CC2)c1,3,20,3,100*,35
Oc1oc(-c2ccccc2)nc1C=Nc1ccccc1,11,13,x,68,x
CCC(=O)Nc1ccc2c(c1)C(=O)N(C)[C@H]1CC[C@H](CC(=O)NCCN3CCCCC3)O[C@@H]1CO2,x,x,7,x,-2
Cc1ccc(-c2cc(N)n3nc(-c4ccc(C)cc4)cc3n2)cc1,-4,-2,-45,12,-1
COc1ccc(NC(=O)Nc2ccc3c(c2)C(=O)N([C@H](C)CO)C[C@H](C)[C@H](CN(C)Cc2ccccc2)OCCCC[C@@H](C)O3)cc1,x,x,x,x,-2
CCOC(=O)/C=C/[C@H]1CCc2cccc(Cl)c2O1,-1,-1,-19,-18,-2
